Measured values published in ChEMBL document CHEMBL4513216, “Probing the Open Global Health Chemical Diversity Library for Multistage-Active Starting Points for Next-Generation Antimalarials” (ACS Infect Dis, 2020).
In all, about 69,000 compounds went through this assay and about 8,600 (12%) showed an effect of 50% or more. Shown is part of a subset that was picked to be rich in strong results.

The compounds below were run on Plasmodium berghei (assay: Screen against P. berghei liver stage (PbLuc), transformed with Luciferase, at 10uM). Conditions: tested at 10 uM.
Assay type: functional, HepG2

Point of comparison: Cn1ccnc1CN1CCC(CNS(=O)(=O)c2cccnc2)C1 (stereo unspecified), INHIBITION 58.3%. Against it:
- CN(C)C(=O)CO[C@H]1CO[C@@]2(CCN(Cc3ccsc3)C2)C1 — lower, 24%
- Cc1nn(C)c(C)c1C1CCCN1CC(=O)Nc1ccc(Cl)cn1 (stereo unspecified) — lower, -48.4%
- O=C(Cc1cccnc1)N1CCCC2(CCN(C3CCOCC3)C2)C1 (stereo unspecified) — lower, -62.2%
- Cc1ccc(C(=O)N2CCC3(CC2)CC(c2ccccc2)C(=O)N3)cn1 (stereo unspecified) — lower, 30.5%
- Cc1nccn1[C@@H]1CC[C@@H](NC(=O)CCOc2ccccc2)[C@H]1O — lower, 21.7%
- CCC=C(C)C(=O)NCc1ccnc(OC)c1 — lower, 42.3%
- CCC=C(C)C(=O)NCc1ccnc(OC2CCOCC2)c1 — lower, 56%
- O=C(Cc1cccs1)NCc1ccnc(OC2CCOCC2)c1 — lower, -32.8%
- O=C(NCCC1CCN(CC(F)(F)F)CC1)C1COCCO1 (stereo unspecified) — lower, 21.8%
- c1cncc(CNCc2cccs2)c1 — lower, 6.26%
- O=C1CCCN1Cc1nnc2n1CCN(Cc1ccoc1)CC2 — lower, 33.2%
- O=C(O)c1cc(S(=O)(=O)N2CCOc3ccccc32)cc(Cl)c1Cl — lower, 23.25%
- O=C(c1ccccn1)N1C[C@H]2CC[C@@H](C1)N(C(=O)CCC1CCCC1)C2 — lower, -36.6%
- O=C(c1ccccn1)N1C[C@H]2CC[C@@H](C1)N(C(=O)CCC(F)(F)F)C2 — lower, 6.33%
- O=C(c1ccccn1)N1C[C@H]2CC[C@@H](C1)N(C(=O)CCN1CCCC1)C2 — lower, 50.3%
- CC(=O)c1c(F)cccc1NCC(O)C(C)(C)C (stereo unspecified) — lower, 30.5%
- O=C(NCC1Cn2nnc(-c3ccccc3)c2CO1)c1ccc[nH]1 (stereo unspecified) — lower, -29%
- Fc1cccc(-c2nnn3c2COC(CNc2ncccn2)C3)c1 (stereo unspecified) — lower, 54.4%
- c1cnc(NCC2Cn3nnc(-c4ccoc4)c3CO2)nc1 (stereo unspecified) — lower, 25.2%
- c1cnc(NCC2Cn3nnc(-c4ccsc4)c3CO2)nc1 (stereo unspecified) — lower, 45.1%
- NCC1Cn2nnc(-c3cccc(F)c3)c2CO1 (stereo unspecified) — lower, 6.8%
- Fc1cnc(NCC2Cn3nnc(-c4ccccc4)c3CO2)nc1 (stereo unspecified) — lower, 50.9%
- CNCC(=O)N1CCCC1c1n[nH]cc1-c1ccccc1F (stereo unspecified) — lower, -16%
- Cn1ccnc1CN1CCOC(C)(C(=O)N2CCOCC2)C1 (stereo unspecified) — lower, 35.2%
- COCCCN(Cc1ccc(F)cc1Cl)C1CCS(=O)(=O)C1 (stereo unspecified) — lower, 34.9%
- Cc1cccc(CN2CCC3(CCCN(C(=O)c4ccsc4)C3)C2=O)n1 (stereo unspecified) — lower, 12.6%
- Cc1nnc([C@]23COC[C@H]2CN(Cc2cnn(C)c2)C3)o1 — lower, 23.1%
- Cc1cc(Br)c(O)c(-c2nc(N3CCCCC3)sc2C)c1 — higher, 64.9%
- Cc1cc(Br)c(O)c(C(=O)N2CCC(CN3CCCCCC3)CC2)c1 — lower, 28.1%
- Cc1cc(Br)c(O)c(-c2nc(N3CCOCC3)sc2C)c1 — lower, 33.7%
- Cc1ccsc1CN1C[C@@H]2COC[C@]2(COCC(=O)N(C)C)C1 — lower, -4.32%
- O=c1ccc2c(n1CC1CC1)CCC(NCc1cccs1)C2 (stereo unspecified) — higher, 92.8%
- Cn1cc(CNC2CCc3c(ccc(=O)n3C)C2)cn1 (stereo unspecified) — lower, 18.6%
- CCCS(=O)(=O)NC1CCc2c(ccc(=O)n2CC2CC2)C1 (stereo unspecified) — lower, 43.9%
- O=C(CC1CC1)NC1CCc2c(ccc(=O)n2CC2CC2)C1 (stereo unspecified) — lower, -5.63%
- CC(C)NC1CCc2c(ccc(=O)n2CC2CC2)C1 (stereo unspecified) — lower, 47.4%
- O=c1ccc2c(n1CC1CC1)CCC(NS(=O)(=O)C1CC1)C2 (stereo unspecified) — lower, 14.8%
- Cc1cnc(NC2CCc3c(ccc(=O)n3C)C2)nc1 (stereo unspecified) — lower, -14.3%
- COc1ncccc1CNC1CCc2c(ccc(=O)n2C)C1 (stereo unspecified) — higher, 60.2%
- Cc1cnc(NC2CCc3c(ccc(=O)n3CC3CC3)C2)nc1 (stereo unspecified) — higher, 81.5%
- COc1ncccc1CNC1CCc2c(ccc(=O)n2CC2CC2)C1 (stereo unspecified) — lower, 55.7%
- CCS(=O)(=O)NC1CCc2c(ccc(=O)n2CC2CC2)C1 (stereo unspecified) — lower, 35.7%
- COCCn1c2c(ccc1=O)CC(NCc1cccnc1OC)CC2 (stereo unspecified) — lower, 41.2%
- O=C(CCN1CCOCC1)Nc1cccc(CNCc2ccsc2)c1 — lower, -1.79%
- O=C(N1CCCC1)N1CC[C@H]2OCC[C@@]2(COc2ncccc2F)C1 — lower, 4.1%
- CC(=O)N1CCC(C(=O)N2CCCC(Cc3cccc(C)n3)C2)CC1 (stereo unspecified) — lower, -18.9%
- CS(=O)(=O)N1CCO[C@@H]2CN(C(=O)c3cccnc3)C[C@@H]2C1 — lower, 2.7%
- COc1ccccc1CC(C)CC(=O)NS(=O)(=O)C(C)C (stereo unspecified) — lower, 9.57%
- CCC1=N[C@@]2(CC[C@@H]3CN(CC4CC4)C[C@@H]32)C(=O)N1C — lower, 24.5%
- CC(=O)NCc1nnc2n1CCN(c1ncnc3c(C)csc13)CC2 — lower, 24.7%
- CC(=O)NCc1nnc2n1CCN(c1nc(C)nc3sccc13)CC2 — lower, 55%
- O=C(NCc1nnc2n1CCC2)N1CCc2sccc2C1 — lower, -8.11%
- Cn1ccnc1CN1CCc2ncnc(N3CCCC3)c2CC1 — lower, -78.5%
- Cc1ccc(S(=O)(=O)CCC(=O)NCc2nnc3n2CCC3)cc1 — lower, -2.34%
- CC(=O)NCc1nnc2n1CCN(c1ncnc3c1CCC3)CC2 — lower, 56.1%
- COc1ncccc1C(=O)N1CCC(Nc2ccc(C)nn2)CC1 — lower, 33.7%
- c1nnc(Nc2cncc(C3CCCN3)n2)s1 (stereo unspecified) — lower, 13.285%
- Cc1cc(=O)n(C)cc1NC(=O)Cc1cc(F)ccc1F — lower, 56.5%
- Cc1cc(=O)n(C)cc1NC(=O)Cc1cccc(F)c1 — lower, 25.1%
- Cc1cc(=O)n(C)cc1NC(=O)Cc1ccc(C(F)(F)F)cc1 — lower, 11.7%
- Cc1ccc(NC2(C(=O)NCc3c(C)n[nH]c3C)CCCC2)cc1 — lower, 11.6%
- Cc1ccc(NC2(C(=O)NCCCN)CCCC2)cc1 — lower, 53.2%
- Cc1ccc(NC2(C(=O)NCCCc3c(C)n[nH]c3C)CCCC2)cc1 — lower, -40.9%
- CO[C@H]1CO[C@@]2(CCCN(C(=O)N(C)C)C2)C1 — lower, 35.8%
- CCc1n[nH]c(C2CN(C(=O)c3cc(C4CC4)on3)CCO2)n1 (stereo unspecified) — lower, -3.58%
- CNc1nc(CNC(=O)Nc2ccc([S+](C)[O-])c(F)c2)cs1 (stereo unspecified) — lower, 22.955%
- Cn1ccnc1CCNS(=O)(=O)c1cccnc1 — lower, 38.6%
- O=C(Oc1ccccc1)N1CCC(CNS(=O)(=O)c2cccnc2)CC1 — lower, 18.2%
- O=C(c1ccco1)N1CCc2onc(Cn3cccn3)c2C1 — lower, 21.5%
- CCNC(=O)[C@@H]1C[C@@H](N)CN1Cc1ccc2cccc(Cl)c2n1 — lower, 11.9%
- CNC(=O)[C@@H]1C[C@@H](N)CN1Cc1ccc2cccc(OC)c2n1 — lower, 55.5%
- CCNC(=O)[C@@H]1C[C@H](N)CN1Cc1ccc2cccc(Cl)c2n1 — lower, 35.4%
- O=C1CC2(CCN(S(=O)(=O)c3cccs3)C2)CN1c1ccccc1 (stereo unspecified) — lower, -0.104%
- CC(Cn1cccn1)NC(=O)N1CCN(Cc2ccsc2)CC1 (stereo unspecified) — lower, 4.71%
- CCCN(Cc1cnn(C)c1)S(=O)(=O)c1ccc(F)c(C#N)c1 — lower, -32.4%
- Cc1nc(N2CCN(C(=O)c3cccnc3)CC2)cc(-n2cccc2)n1 — lower, 32.4%
- O=C(c1ccccc1F)N1CCN(c2ccc(-n3cccn3)nn2)CC1 — lower, 0.472%
- Cc1cccc(C(=O)N2CCN(c3ccc(-n4cccc4)nn3)CC2)c1 — lower, 51.5%
- O=C(c1ccccc1F)N1CCN(c2ccc(-n3cccc3)nn2)CC1 — lower, 55.9%
- O=C(c1cccnc1)N1CCN(c2ccc(-n3cccc3)nn2)CC1 — lower, 0.647%
- O=C(c1ccccn1)N1CCN(c2ccc(-n3cccc3)nn2)CC1 — lower, 27.6%
- COCC(=O)N1CCCC1c1nccnc1Nc1nc(C)cs1 (stereo unspecified) — lower, 39.7%
- Cc1ccc(C(=O)O)cc1CNC(=O)CN1CC(C)(C)[C@@](C)(O)C1 — lower, 28.7%
- Cc1cnn(CC2CCCN2CC(=O)Nc2cc(C(C)C)no2)c1 (stereo unspecified) — lower, -35.7%
- CC(C)c1nccc(CN2CCCC(O)(CN3CCCC3)C2)n1 (stereo unspecified) — higher, 62%
- CC(C)c1nccc(CN2CCCC(O)(CN(C)C)C2)n1 (stereo unspecified) — lower, 7.92%
- OC1(CN2CCCC2)CCCN(Cc2cnc(-c3ccco3)nc2)C1 (stereo unspecified) — higher, 61%
- OC1(CN2CCCC2)CCCN(Cc2ccc(F)cc2Cl)C1 (stereo unspecified) — lower, 13.7%
- CC(C)c1nccc(CN2CCC(O)(CN3CCCCC3)C2)n1 (stereo unspecified) — lower, 32.5%
- Cc1cc(F)ccc1CN1CCCC(O)(CN2CCCC2)C1 (stereo unspecified) — lower, 55%
- Cc1cc(F)ccc1CN1CCC(O)(CN2CCCCC2)C1 (stereo unspecified) — lower, -10.4%
- CN(C)CC1(O)CCCN(Cc2cnc(-c3ccco3)nc2)CC1 (stereo unspecified) — lower, 6.28%
- OC1(CN2CCCC2)CCCN(Cc2cnc(-c3ccccc3)nc2)C1 (stereo unspecified) — lower, 45.7%
- O=C(Cc1cccnc1)N1CCC2(CCN(CC3CCCCC3)C2)CC1 — lower, 26.4%
- Cc1cc(C)cc(C(=O)N2CCCC3(CCCC(=O)N3C)C2)c1 (stereo unspecified) — lower, -15.9%
- O=C(c1ccc(-n2ccnc2)cc1)N1CCCC(n2ccnc2)C1 (stereo unspecified) — lower, 2.3%
- CC(C)(NS(C)(=O)=O)c1nc(-c2cccc(Cl)c2)no1 — lower, -4.83%
- CC=C(C)C(=O)NS(=O)(=O)c1ccc(C(F)(F)F)cc1 — lower, 13.2%
- Cc1ccc(CN(Cc2ccccn2)C2CC(C)(C)NC(C)(C)C2)s1 — lower, 37%
- Cc1ccsc1CN(Cc1cccnc1)C1CC(C)(C)NC(C)(C)C1 — lower, 33.7%
- CC1(C)CC(N(Cc2cccnc2)Cc2cccc(F)c2)CC(C)(C)N1 — higher, 75.3%
- CC1(C)CC(N(Cc2cccnc2)Cc2cccnc2)CC(C)(C)N1 — higher, 64.9%
- CC1(C)CC(N(Cc2ccccc2)Cc2c[nH]cn2)CC(C)(C)N1 — lower, 13.2%
- Cc1nc[nH]c1CN(Cc1ccccc1)C1CC(C)(C)NC(C)(C)C1 — lower, 6.785%
- CCCN(Cc1cccnc1)C1CC(C)(C)NC(C)(C)C1 — lower, 10%
- Cc1ccc(CN(Cc2cccnc2)C2CC(C)(C)NC(C)(C)C2)s1 — lower, 42.1%
- CC1(C)CC(N(Cc2ccccc2)Cc2cccnc2)CC(C)(C)N1 — higher, 65.4%
- CC1(C)CC(N(Cc2ccncc2)Cc2cccnc2)CC(C)(C)N1 — lower, 50.1%
- Cc1cccc(CN(Cc2cccnc2)C2CC(C)(C)NC(C)(C)C2)n1 — lower, 35.2%
- Cc1nc[nH]c1CN(Cc1ccc(F)cc1)C1CC(C)(C)NC(C)(C)C1 — lower, 42.4%
